According to article PMC12820563, “FoxP3 forms a head-to-head dimer in vivo and stabilizes its multimerization on adjacent microsatellites”:
Whole data set: some 16,000 sequences, median “rpm ratio (pull-down/input)” near 0.5, cut for the highest 2% near 5.5. For the sample, the highest values were picked, then their nearest neighbours and some sequences at random.

biological target: T1, MBP-FoxP3dN (Mus musculus, UniProt Q99JB6 188-423); assay: PD-seq (MBP pull-down with sequencing); 20 mM Tris-HCl pH 7.5, 100 mM NaCl, 1.5 mM MgCl2, 0.4 uM protein, 0.1 uM dsDNA library, 30 min, room temperature, amylose pull-down; high values mean tight binding; conditions: protein: recombinant; tags: His6-MBP; chain copies: 2; dsDNA, one strand shown
T1 sequence: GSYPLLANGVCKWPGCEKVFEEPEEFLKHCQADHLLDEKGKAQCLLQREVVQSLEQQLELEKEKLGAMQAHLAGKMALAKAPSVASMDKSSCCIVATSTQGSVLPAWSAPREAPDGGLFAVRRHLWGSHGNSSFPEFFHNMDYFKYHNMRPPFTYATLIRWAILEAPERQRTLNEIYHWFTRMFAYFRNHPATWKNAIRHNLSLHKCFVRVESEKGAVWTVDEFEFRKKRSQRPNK
Outline: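 Binding is given as reads-per-million enrichment, pull-down over input, with replicates pooled. The bait was an N-terminus-lacking mouse FoxP3 or FoxP1 fragment with a His6-MBP tag, expressed in E. coli and used at 0.4 µM with 0.1 µM Klenow-filled degenerate double-stranded DNA library for 30 min at room temperature in Tris pH 7.5 buffer with NaCl and MgCl2. Amylose resin pull-down with three washes was followed by proteinase K release, PCR barcoding and Illumina sequencing.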

| Sequence | binding signal |
| --- | --- |
| GATGATTGTTCTCCCAGCTGATGAATTCTGCGCCTCGAGTAAACAAATTTTCCTAATCTTTCTGTTCAAGCGCCATCTAC | 2.3 RPM ratio (pull-down/input) |
| GATGATTGTTCTCCCAGCTGATGAATTGTTCCTGTCGAGTAAACAAATTTTCCTAATCTTTCTGTTCAAGCGCCATCTAC | 0.351 RPM ratio (pull-down/input) |
| GATGATTGTTCTCCCAGCTGATGAATTTATTTTTTCGAGTAAACAAATTTTCCTAATCTTTCTGTTCAAGCGCCATCTAC | 4.63 RPM ratio (pull-down/input) |
| GATGATTGTTCTCCCAGCTGATGAATTCTCTTGCTCGAGTAAACAAATTTTCCTAATCTTTCTGTTCAAGCGCCATCTAC | 0.273 RPM ratio (pull-down/input) |
| GATGATTGTTCTCCCAGCTGATGAATTCCGCGCCTCGAGTAAACAAATTTTCCTAATCTTTCTGTTCAAGCGCCATCTAC | 1.68 RPM ratio (pull-down/input) |
| GATGATTGTTCTCCCAGCTGATGAATTGTATCCTTCGAGTAAACAAATTTTCCTAATCTTTCTGTTCAAGCGCCATCTAC | 1.61 RPM ratio (pull-down/input) |
| GATGATTGTTCTCCCAGCTGATGAATTGGTTTATTCGAGTAAACAAATTTTCCTAATCTTTCTGTTCAAGCGCCATCTAC | 4.04 RPM ratio (pull-down/input) |
| GATGATTGTTCTCCCAGCTGATGAATTCTATAGGTCGAGTAAACAAATTTTCCTAATCTTTCTGTTCAAGCGCCATCTAC | 0.372 RPM ratio (pull-down/input) |
| GATGATTGTTCTCCCAGCTGATGAATTGCGCAACTCGAGTAAACAAATTTTCCTAATCTTTCTGTTCAAGCGCCATCTAC | 6.43 RPM ratio (pull-down/input) |
| GATGATTGTTCTCCCAGCTGATGAATTTGTGTTGTCGAGTAAACAAATTTTCCTAATCTTTCTGTTCAAGCGCCATCTAC | 6.27 RPM ratio (pull-down/input) |
| GATGATTGTTCTCCCAGCTGATGAATTGAAGGGATCGAGTAAACAAATTTTCCTAATCTTTCTGTTCAAGCGCCATCTAC | 0.265 RPM ratio (pull-down/input) |
| GATGATTGTTCTCCCAGCTGATGAATTGTAGCTCTCGAGTAAACAAATTTTCCTAATCTTTCTGTTCAAGCGCCATCTAC | 0.791 RPM ratio (pull-down/input) |
| GATGATTGTTCTCCCAGCTGATGAATTCCGCAGATCGAGTAAACAAATTTTCCTAATCTTTCTGTTCAAGCGCCATCTAC | 0.352 RPM ratio (pull-down/input) |
| GATGATTGTTCTCCCAGCTGATGAATTATATGCCTCGAGTAAACAAATTTTCCTAATCTTTCTGTTCAAGCGCCATCTAC | 0.913 RPM ratio (pull-down/input) |
| GATGATTGTTCTCCCAGCTGATGAATTGCATCCCTCGAGTAAACAAATTTTCCTAATCTTTCTGTTCAAGCGCCATCTAC | 4.21 RPM ratio (pull-down/input) |
| GATGATTGTTCTCCCAGCTGATGAATTCCTTGCATCGAGTAAACAAATTTTCCTAATCTTTCTGTTCAAGCGCCATCTAC | 0.828 RPM ratio (pull-down/input) |
| GATGATTGTTCTCCCAGCTGATGAATTTGTCGTGTCGAGTAAACAAATTTTCCTAATCTTTCTGTTCAAGCGCCATCTAC | 5.6 RPM ratio (pull-down/input) |

| Sequence | binding signal |
| --- | --- |
| GATGATTGTTCTCCCAGCTGATGAATTTTGCTTGTCGAGTAAACAAATTTTCCTAATCTTTCTGTTCAAGCGCCATCTAC | 5.89 RPM ratio (pull-down/input) |
| GATGATTGTTCTCCCAGCTGATGAATTCTACAACTCGAGTAAACAAATTTTCCTAATCTTTCTGTTCAAGCGCCATCTAC | 0.303 RPM ratio (pull-down/input) |
| GATGATTGTTCTCCCAGCTGATGAATTGCGCTCATCGAGTAAACAAATTTTCCTAATCTTTCTGTTCAAGCGCCATCTAC | 1.24 RPM ratio (pull-down/input) |
| GATGATTGTTCTCCCAGCTGATGAATTTGTTTGCTCGAGTAAACAAATTTTCCTAATCTTTCTGTTCAAGCGCCATCTAC | 7.54 RPM ratio (pull-down/input) |
| GATGATTGTTCTCCCAGCTGATGAATTCTTAAACTCGAGTAAACAAATTTTCCTAATCTTTCTGTTCAAGCGCCATCTAC | 0.267 RPM ratio (pull-down/input) |
| GATGATTGTTCTCCCAGCTGATGAATTGTAATACTCGAGTAAACAAATTTTCCTAATCTTTCTGTTCAAGCGCCATCTAC | 0.756 RPM ratio (pull-down/input) |
| GATGATTGTTCTCCCAGCTGATGAATTTTTCTACTCGAGTAAACAAATTTTCCTAATCTTTCTGTTCAAGCGCCATCTAC | 0.279 RPM ratio (pull-down/input) |
| GATGATTGTTCTCCCAGCTGATGAATTCCGCCATTCGAGTAAACAAATTTTCCTAATCTTTCTGTTCAAGCGCCATCTAC | 5.49 RPM ratio (pull-down/input) |
| GATGATTGTTCTCCCAGCTGATGAATTGCCTCGGTCGAGTAAACAAATTTTCCTAATCTTTCTGTTCAAGCGCCATCTAC | 0.565 RPM ratio (pull-down/input) |
| GATGATTGTTCTCCCAGCTGATGAATTTGCATATTCGAGTAAACAAATTTTCCTAATCTTTCTGTTCAAGCGCCATCTAC | 2.72 RPM ratio (pull-down/input) |
| GATGATTGTTCTCCCAGCTGATGAATTTGCCCATTCGAGTAAACAAATTTTCCTAATCTTTCTGTTCAAGCGCCATCTAC | 0.615 RPM ratio (pull-down/input) |
| GATGATTGTTCTCCCAGCTGATGAATTATTAGGTTCGAGTAAACAAATTTTCCTAATCTTTCTGTTCAAGCGCCATCTAC | 0.47 RPM ratio (pull-down/input) |
| GATGATTGTTCTCCCAGCTGATGAATTATTGCAGTCGAGTAAACAAATTTTCCTAATCTTTCTGTTCAAGCGCCATCTAC | 1.18 RPM ratio (pull-down/input) |
| GATGATTGTTCTCCCAGCTGATGAATTTAGAGGCTCGAGTAAACAAATTTTCCTAATCTTTCTGTTCAAGCGCCATCTAC | 0.583 RPM ratio (pull-down/input) |
| GATGATTGTTCTCCCAGCTGATGAATTATGTATGTCGAGTAAACAAATTTTCCTAATCTTTCTGTTCAAGCGCCATCTAC | 4.99 RPM ratio (pull-down/input) |
| GATGATTGTTCTCCCAGCTGATGAATTAAGTAGCTCGAGTAAACAAATTTTCCTAATCTTTCTGTTCAAGCGCCATCTAC | 0.874 RPM ratio (pull-down/input) |
| GATGATTGTTCTCCCAGCTGATGAATTCGTCAGGTCGAGTAAACAAATTTTCCTAATCTTTCTGTTCAAGCGCCATCTAC | 0.551 RPM ratio (pull-down/input) |
